Holding throughout (experiment): NCI-60 one-dose screen, 48 h (100 = growth as untreated, 0 = no growth, -100 = all killed)
Common to all, as to settings: 10 µM unless noted

Test [1] concerns HCT-15 colon.
Test [2] deals with HT29 colon.
Test [3] deals with SNB-75 CNS.
The subject of test [4] is SNB-19 CNS.
Test [5] concerns U251 CNS.
For test [6], the system named is PC-3 prostate.
The test system of test [7] is SK-MEL-5 melanoma.
Test [8] has as its system UACC-62 melanoma.
For test [9], the system named is LOX IMVI melanoma.
In test [10] the test system is SK-MEL-28 melanoma.
The subject of test [11] is SK-MEL-2 melanoma.
In test [12] the test system is EKVX NSCLC.
For test [13], the system named is SN12C renal.
Test [14] deals with UO-31 renal.
Test [15] deals with TK-10 renal.
Test [16] concerns ACHN renal.
The subject of test [17] is CAKI-1 renal.
Test [18] deals with A498 renal.
The subject of test [19] is CCRF-CEM leukemia.
The subject of test [20] is MOLT-4 leukemia.

Experimental findings from PubChem BioAssay (NCI) are described below.

Structures are written as SMILES. The panel holds about 83,000 compounds, 20% with a hit somewhere; the sample as a whole holds those more often.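 Cell lines were cultured in 96-well plates, exposed to a single compound concentration, and assessed for percent growth 48 hours later.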 Unmarked numbers belong to inactive results. The source made the active and inactive calls. The calls were made as follows: active = growth percent below 10; inactive = the rest.

`CC(=O)N1N=C(c2ccc(C(F)(F)F)cc2)CC1c1ccc2c(c1)OCO2` (stereo not drawn): the growth is 81.1% in test [1]; 47.4% in test [2]; 90% in test [3]; 91% in test [4]; 94.6% in test [5]; 73.9% in [6]. In addition, the growth in test [7] is 95%; in [8], 65%; in [9], 81.4%; in test [10] it was 95.4%; in test [11], 76.2%; in test [12], 81.4%. Further, the growth in [13] was 83.5%; in test [14], 55.9%; in test [15], 100%; in test [16] it was 95.7%; in test [17] it was 70.8%; in [18], 103%. For the same compound, the figures for the growth in [19] and in test [20] were 83.3% and 77.9%, respectively.

Consider `COc1ccc(CNC(=O)c2c(C)n([O-])c3ccc(OC)cc3[n+]2=O)cc1`, for which the growth in test [1] is 103%; in [2], 93.2%; in test [3], 99.1%; in test [4] it was 97.8%; in [5], 96.3%; in [6] it was 80.5%. Besides, the growth in [7] was 95%; in test [8], 94.9%; in test [9] it was 101%; in test [10] it was 108%; in test [11] it was 102%; in test [12], 87.8%. For the same compound, the growth in test [13] is 108%; in [14] it was 21.9%; in test [15], 104%; in test [16], 111%; in test [17] it was 230%; in test [18] it was 104%. The growth in test [19] is 100%; in test [20], 103%.

Consider `COc1ccc2ncccc2c1Cc1c(OC)ccc2ncccc12`, for which the growth in test [1] is 57.8%; in [2], 30%; in test [3], 44.1%; in test [4] it was 82.2%; in [5], 57.4%; in test [6], 74.6%. In addition, the growth is 60.5% in test [7]; 58% in test [8]; 68.4% in [9]; 77.4% in test [10]; 75.6% in test [11]; 85.4% in test [12]. For the same compound, the growth is 89.4% in test [13]; 55.6% in test [14]; 89.2% in test [15]; 86.1% in [16]; 57.6% in test [17]; 60.4% in test [18]. For the same compound, the growth in test [19] is 70.7%; in test [20], 57.9%.

For the compound `Cc1[nH]cnc1/C=C1\SC(N2CCCCC2)=NC1=O`, the growth in test [1] was 107%; in test [2], 108%; in test [3] it was 111%; in test [4], 102%; in [5], 108%; in test [6] it was 106%. For the same compound, the growth was 103% in test [7]; 100% in test [8]; 97.7% in [9]; 119% in test [10]; 98% in test [11]; 108% in test [12]. For the same compound, the growth in [13] was 98.4%; in test [14], 83%; in test [15], 109%; in test [16] it was 106%; in test [17], 112%; in test [18] it was 83.4%. In addition, the values for the growth in test [19] and in [20] were 99.3% and 100%, respectively.

In the case of `COc1ccc(C(=O)COc2ccc(/C=C3\Oc4ccc5ccccc5c4C3=O)cc2)cc1`, the growth in [1] was 126%; in [2], 111%; in [3], 75.5%; in test [4], 85%; in test [5], 99.5%; in [6] it was 81%. Besides, the growth in test [7] was 95.7%; in [8], 95.9%; in test [9] it was 93.5%; in test [10], 105%; in test [11], 77.9%; in test [12], 90.9%. For the same compound, the growth is 91.8% in test [13]; -2.22% (active) in test [14]; 142% in test [15]; 156% in test [16]; 96% in [17]; 102% in test [18]. Besides, the growth in test [19] was -21.9% (active); in [20] it was 50.4%.

Consider `O=C(NCCCl)NCCN1c2nc3ccccc3cc2Sc2cc3ccccc3nc21`, for which the growth is 51.9% in test [1]; 36.2% in test [2]; -5.93% (active) in test [3]; 63.9% in test [4]; 34.8% in [5]; 25.3% in [6]. In addition, the growth in test [7] was 9.61% (active); in test [8] it was 47.4%; in test [9], 49.7%; in test [10], 86.4%; in [11], 40.5%; in test [12] it was 54.7%. Besides, the growth in test [13] is 67.3%; in test [14], -5.97% (active); in test [15], 99.2%; in [16], 64.8%; in [17], 248%; in test [18], 80.3%. For the same compound, the growth in test [19] was 20.5%; in test [20] it was -9.47% (active).

As for `Cc1nn(-c2nc3ccccc3s2)c(C)c1Oc1ccccc1O`, the growth in test [1] was 29.4%; in test [2] it was 50.1%; in [3], 78.7%; in test [4], 80%; in [5], 33.9%; in test [6], 67%. The growth in [7] was 54.6%; in test [8] it was 39%; in test [9], 30.1%; in [10] it was 22.1%; in test [11], -9.64% (active); in test [12], 93.2%. In addition, the growth was 73.2% in test [13]; 38.9% in [14]; 100% in test [15]; 57.8% in test [16]; 98.8% in [17]; 51.7% in test [18]. The growth in test [19] is 76.6%; in test [20], 31.6%.

Consider `COc1cccc(/C=N/Nc2nc3ccccc3s2)c1OC`, for which the growth was 43.1% in test [1]; 61.1% in test [2]; 86.5% in test [3]; 83.9% in test [4]; 49.1% in test [5]; 46.3% in test [6]. Besides, the growth is 52.6% in test [7]; 66.7% in test [8]; 47.6% in [9]; 97.8% in test [10]; 81% in test [11]; 95.7% in test [12]. Further, the growth in [13] was 102%; in test [14], 85.1%; in test [15] it was 64.8%; in [16], 79.7%; in test [17], 78.8%; in [18], 121%. Also, the growth was 77% in test [19] and 74.4% in test [20].

`O=C1c2cccc(NCCN=Cc3ccccc3O)c2C(=O)c2c(NCCN=Cc3ccccc3O)cccc21`: the growth is 38.7% in test [1]; -4.87% (active) in [2]; 29.3% in test [3]; 14.3% in test [4]; 7.41% (active) in [5]; 10.2% in test [6]. The growth in test [7] is 52.7%; in test [8], 81.5%; in [9], -3.1% (active); in [10], 50.2%; in test [11] it was 46.5%; in test [12], 39.8%. Besides, the growth in test [13] is 44.5%; in [14], -4.5% (active); in test [15] it was 22.5%; in test [16], 15.4%; in [17], 27.6%; in [18], 50.7%. Also, the growth in [19] is 3.44% (active); in test [20], 15%.

As to `CC(=O)Nc1ccc(C(=O)COc2ccc(/C=C3\CCc4ccccc4C3=O)cc2)cc1`, the growth in test [1] is 102%; in test [2], 104%; in [3] it was 116%; in test [4], 106%; in [5], 98.6%; in test [6], 88.8%. Also, the growth in test [7] is 98%; in [8] it was 99.7%; in test [9] it was 99.9%; in [10] it was 122%; in test [11] it was 77.8%; in test [12], 99.8%. In addition, the growth in [13] is 103%; in [14], 33.2%; in [15], 112%; in test [16], 103%; in [17] it was 94.8%; in test [18], 66.3%. For the same compound, the growth in [19] was 89.4%; in [20], 78.8%.

For the compound `CCOC1Oc2ccccc2C(=O)/C1=N/c1nccs1` (stereo not drawn), the growth in test [1] is 80%; in test [2], 105%; in test [3], 75.1%; in [4], 91.7%; in test [5] it was 82%; in test [6] it was 67.8%. The growth in test [7] was 101%; in [8] it was 78.7%; in test [9], 85.2%; in test [10], 99.9%; in test [11] it was 73.9%; in test [12], 89.3%. Moreover, the growth was 76.4% in test [13]; 89.4% in test [14]; 98.8% in [15]; 84.9% in test [16]; 77.3% in [17]; 115% in [18]. The growth was 82.4% in [19] and 79.8% in [20].

Regarding `CSc1nc2nc3c(c(-c4ccc(C)cc4)c2c(=O)[nH]1)CN(C)C/C3=C\c1ccc(C)cc1`, the growth was 116% in [1]; 103% in test [2]; 93% in [3]; 97.3% in test [4]; 91.2% in [5]; 98.5% in test [6]. Also, the growth in test [7] was 77.1%; in [8], 93.8%; in test [9], 90%; in test [10], 111%; in test [11], 112%; in test [12], 83.5%. Besides, the growth in test [13] was 102%; in test [14], 86.1%; in test [16] it was 94.9%; in test [17], 93.7%; in test [18], 85.6%; in test [19], 85.2%. Besides, in test [20], the growth is 87.2%.

For the compound `O=C(/C=C/c1ccc([N+](=O)[O-])cc1)c1ccc2c3c(cccc13)CC2`, the growth is 59.5% in test [1]; 77.2% in test [2]; 89% in test [3]; 82.6% in test [4]; 13.7% in test [5]; 52.9% in [6]. Besides, the growth in test [7] was 97.8%; in test [8], 80.2%; in [9] it was 67.6%; in [10], 63.9%; in test [11], -24.8% (active); in test [12] it was 87.3%. Moreover, the growth in test [13] was 89.8%; in test [14], 19.2%; in test [15], 107%; in test [16] it was 99.1%; in test [17], 72.1%; in test [19], 35.5%. Besides, the growth in [20] was 62.7%.
